Results on ten compounds are retold here after PubChem BioAssay (NCATS).

“And” between values parts separate entries of the source, which are not always exact repeats. Equal values may be shown once. Results filed as inconclusive are left out. The source made the active and inactive calls. Unless noted, calls follow the shape of the dose curve; as a rule, active = well fitted curve in the direction sought with a large enough effect; inconclusive = small, poorly fitted or top-dose-only effect, or another doubt; inactive = no such curve, though single readings can be large; an effect the other way counts as inactive or inconclusive.

Assay [1] has as its target Cytochrome P450 2C9 (Homo sapiens) (UniProt P11712). In words: Cytochrome P450 family 2 subfamily C member 9 (CYP2C9) small molecule antagonists: luciferase biochemical (cell-free) qHTS assay (AID 1645842; active = well fitted curve in the direction sought with a large enough effect in the repeat runs; an effect the other way counts as inactive or inconclusive; also: nearly all actives have a fitted effect of over 55% in size). The gist of the method: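 P450-Glo CYP2C9 system: proluciferin substrate with enzyme in mix containing 0.4% BSA, 10 min at room temperature, then NADPH regeneration solution added and incubated 1 h at 37C. Detection reagent stopped reaction; luminescence read after 20 min as RLU.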

Assay [2] in a line: Primary qHTS for inhibitors of nuclear receptor binding SET domain protein 2 (NSD2) in an isogenic RCH-ACV NSD2 p.E1099K mutant (9B) (AID 1645876). Also: nearly all actives have a fitted effect of over 70% in size.
The nature of assay [3]: Primary qHTS for inhibitors of nuclear receptor binding SET domain protein 2 (NSD2) in an RCH-ACV wild type WT cells (2C) (AID 1645877). Also: nearly all actives have a fitted effect of over 70% in size. A general note: In qHTS, concentration-response curves come from the screen itself.
Potency is read from the fitted curve at half-maximal effect.

Sequence of Cytochrome P450 2C9 (Homo sapiens) (P11712 whole entry, looked up): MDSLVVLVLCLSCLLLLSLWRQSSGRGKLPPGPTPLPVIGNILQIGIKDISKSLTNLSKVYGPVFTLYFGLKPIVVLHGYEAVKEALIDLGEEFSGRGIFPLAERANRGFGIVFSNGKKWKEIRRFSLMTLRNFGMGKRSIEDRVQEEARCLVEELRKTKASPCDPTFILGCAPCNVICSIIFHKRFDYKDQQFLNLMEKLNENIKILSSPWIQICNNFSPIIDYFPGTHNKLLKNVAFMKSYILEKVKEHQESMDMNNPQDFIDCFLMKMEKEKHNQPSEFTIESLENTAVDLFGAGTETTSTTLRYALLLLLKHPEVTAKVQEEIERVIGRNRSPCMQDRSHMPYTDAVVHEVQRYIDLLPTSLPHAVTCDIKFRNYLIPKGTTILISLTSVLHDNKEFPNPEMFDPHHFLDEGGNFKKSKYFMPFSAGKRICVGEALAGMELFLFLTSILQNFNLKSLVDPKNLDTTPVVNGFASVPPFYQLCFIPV

As to `FC(F)(F)c1ccccc1-c1cc(C(F)(F)F)c2nc(C3=NOC4(CCCCC4)C3)[nH]c2c1`, the Potency entry in assay [1] is “inactive”. The Potency in assay [2] is 18.3 µM (active); in assay [3], 14.5 µM (active).

For the compound `Cc1nc(C#Cc2ccnc(Cl)c2)c(C)n1-c1ccc(OC(F)(F)F)cc1`, the Potency in assay [1] was 8.49 µM (active); in assay [2], 18.3 µM (active); in assay [3] it was 10.3 µM (active).

As to `Cc1cc(-c2cnc(N)c3c(-c4ccc5scnc5c4)csc23)n(C)n1`, the results for the Potency in assay [1], in assay [2] and in assay [3] were 10.7 µM (active), 4.59 µM (active) and 5.78 µM (active), respectively.

Consider `Cc1ccccc1CN1CCn2c1nc1c(c2=O)CN(Cc2ccccc2)CC1`, for which the Potency in assay [1] is 8.49 µM (active). The Potency entry in assay [2] and in assay [3] was “inactive” in each case.

On to `O=C(NC1(c2ccccc2)CC1)c1c(CN2CCC(N3CCCCC3)CC2)c(-c2cccc(C(F)(F)F)c2)nc2cc(Br)ccc12`, for which the figures for the Potency in assay [1], in assay [2] and in assay [3] were 23.9 µM (active), 12.9 µM (active) and 10.3 µM (active), respectively.

With `Cc1cc(C(C)Nc2ccccc2C(=O)O)c2nc(N3CCOCC3)cc(=O)n2c1` (stereo not given), the results for the Potency in assay [1], in assay [2] and in assay [3] were 8.49 µM (active), 0.409 µM (active) and 0.728 µM (active), respectively.

As to `COC1CCN(C(=O)c2cc(Cc3n[nH]c(=O)c4ccccc34)ccc2F)CC1`, the Potency was 23.9 µM (active) in assay [1], 13.2 µM (active) in assay [2] and 8.33 µM (active) in assay [3].

On to `Cc1c(C(=O)Nc2ccc(N3CCC(N4CCOCC4)CC3)c(C#N)c2)cnn1-c1ccc(Cl)cc1`, for which the Potency was 2.13 µM (active) in assay [1], 0.23 µM (active) in assay [2] and 0.23 µM (active) in assay [3].

For the compound `NS(=O)(=O)Nc1ncnc(OCCOc2ncc(Br)cn2)c1-c1ccc(Br)cc1`, the values for the Potency in assay [1], in assay [2] and in assay [3] were 4.77 µM (active), 16.3 µM (active) and 11.5 µM (active), respectively.

In the case of `Nc1nccc(-c2c(-c3ccc(F)cc3)ncn2C2CCCCC2)n1`, the Potency in assay [1] is 16.9 µM (active); in assay [2] it was 9.16 µM (active) and 11.8 µM (active); in assay [3] it was 14.5 µM (active) and 10.5 µM (active).
